Inconclusive results are not listed. Where a call stands in place of a potency, no number is given. The source made the active and inactive calls. Calls follow the shape of the dose curve; as a rule, active = well fitted inhibition curve with a large enough effect; inconclusive = small, poorly fitted or top-dose-only effect; inactive = flat fitted curve, though single readings scatter.

Sequence of Calcium and integrin-binding protein 1 (Homo sapiens) (Q99828 whole entry, looked up): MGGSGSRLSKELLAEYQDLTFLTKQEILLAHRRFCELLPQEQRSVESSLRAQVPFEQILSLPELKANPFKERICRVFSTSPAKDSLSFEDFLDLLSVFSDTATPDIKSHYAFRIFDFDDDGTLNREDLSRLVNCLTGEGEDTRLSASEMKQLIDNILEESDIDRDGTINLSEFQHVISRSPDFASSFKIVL

In this assay the target is Calcium and integrin-binding protein 1 (Homo sapiens) (UniProt Q99828). Nature of the assay: Primary qHTS for Identification of Calcium Integrin Binding Protein 1 (CIB1) Competitor (AID 1508620).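 Also: GST tagged CIB1 binding a fluorescein labelled alphaIIb integrin peptide tracer; top concentration of the series differs between compounds.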 Conditions: CIB1-GST / FITC-alphaIIb peptide fluorescence polarization; series mostly up to 114 µM. Put shortly:
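CIB1-GST (1 uM final) and compound incubated 15 min at room temperature before adding FITC-alphaIIb peptide tracer (100 nM final). Competition for binding read by fluorescence polarization (ex 480, em 540) after another 15 min at room temperature.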
A general note: Quantitative high-throughput screening tests each substance at several concentrations.
`C[C@@H]1O[C@@H](O[C@H]2[C@H](O[C@H]3CC[C@@]4(C)C(CC[C@]5(C)C4C=C[C@]46OC[C@@]7(CCC(C)(C)C[C@H]74)[C@@H](O)C[C@]65C)[C@]3(C)CO)O[C@H](CO)[C@@H](O)[C@@H]2O[C@@H]2O[C@H](CO)[C@@H](O[C@@H]3O[C@@H](C)[C@H](O)[C@@H](O)[C@H]3O)[C@H](O)[C@H]2O)[C@H](O)[C@H](O)[C@H]1O` (some centres not stated): the Potency result is “inactive”.

Take `CC1=CC(=O)C2C(C)(C)CCC[C@]2(C)[C@H]1CO` (some centres not stated): the Potency entry is “inactive”.

Regarding `Cn1nnc(-c2ccc(-c3ccc(N4C[C@H](COP(=O)(O)O)OC4=O)cc3F)cn2)n1`, the Potency result was “inactive”.

`C[C@@H]1CCN(C(=O)N2CCCC2)C[C@@H]1N(C)c1ncnc2[nH]ccc12`: the Potency result was “inactive”.

Take `C[C@@H]1O[C@@H](O[C@H]2[C@H](O)[C@@H](O)[C@H](O[C@H]3[C@H](O[C@H]4CC[C@@]5(C)C(=CC[C@@H]6C5CC[C@]5(C)[C@@H]7[C@H](C[C@@H]65)O[C@]5(CC[C@@](C)(CO[C@@H]6O[C@H](CO)[C@@H](O)[C@H](O)[C@H]6O)O5)[C@H]7C)C4)O[C@H](CO)[C@@H](O)[C@@H]3O)O[C@@H]2CO)[C@H](O)[C@H](O)[C@H]1O` (some centres not stated): the Potency entry was “inactive”.

Consider `CC(=O)O[C@]1(C(C)=O)CC[C@H]2[C@@H]3C[C@H](C)C4=CC(=O)C=C[C@]4(C)[C@@]3(F)[C@@H](O)C[C@@]21C`, for which the Potency result is “inactive”.

On to `C/C=C/C=C/C(O)=C1\C(=O)[C@]2(C)C3C(C(=O)CC/C=C/C)=C(O)C4(C)C1[C@]1(C)O[C@@]4(O)[C@@]3(C)O[C@@]12O`, for which the Potency result was “inactive”.

The values above are taken from PubChem BioAssay (NCATS).
